About 2,100 (0.66%) of roughly 320,000 compounds were called active. Inconclusive results (about 53%) are left out. Calls come from the whole dose curve; as a rule, active = well fitted inhibition curve with a large enough effect in the signal ratio, with a control signal flat (not every such curve was filed as active); inconclusive = small, poorly fitted or top-dose-only effect, or effect the other way, or a change in a side signal; inactive = flat fitted curve, though single readings scatter; the % refers to the signal ratio. For the sample, actives were picked, then their nearest neighbours and some compounds at random.
Potency is the fitted concentration of half-maximal effect.

A short description of this test: qHTS Assay for Lipid Storage Modulators in Drosophila S3 Cells.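 For cell number change: cells counted by Cell Tracker Red CMTPX staining in the red channel.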 For lipid storage change, negative = inhibition: % is set by controls: 0 for no effect and ±100 for the full control effect. Conditions: BODIPY lipid droplet fluorescence, 18-24 h, cells fed with added oleic acid; cell number change: measured here: cell count max response; series mostly up to 46.1 µM; lipid storage change, negative = inhibition: at the top concentration. Summed up:
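Drosophila S3 cells got compounds at several concentrations plus oleic acid (400 uM solution). Laser-scanning cytometry with 488 nm excitation read lipid droplets at 500-530 nm and cells at 575-640 nm. Percent activity was relative to 20 uM Triacsin C.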
(In qHTS, concentration-response curves come from the screen itself.)
For `O=C(c1ccc(-c2ccccc2)c(F)c1)C1CCCN(CCCn2cccn2)C1` (stereo unspecified), the “lipid storage change, negative = inhibition” value is -9.68% (inactive) and the cell number change was 2.71%. On to `COc1ccc(C(C)=O)cc1CSc1nnc(Nc2ccccc2C)s1`, for which the “lipid storage change, negative = inhibition” value is 22.8% (inactive).

For `O=S1(=O)c2ccccc2Nc2ccccc21`, the “lipid storage change, negative = inhibition” value was -5.34% (inactive) and the cell number change came to 5.2%. In the case of `CCSc1nc(=S)n(CC)c(C)c1C(C)=O`, the “lipid storage change, negative = inhibition” value was -7.91% (inactive) and the cell number change stood at 11%.

As for `CC(C)Nc1nc(SC(C)C(=O)Nc2ccccc2)nc(N(C)C)n1` (stereo unspecified), the Potency was 8.2 µM (active) and the cell number change was -27.6%. With `CCCn1nc(C(=O)N2CCN(S(=O)(=O)c3ccc(C)c(C)c3)CC2)c2ccccc2c1=O`, the Potency was 11.6 µM (active) and the cell number change was 29.1%. Consider `N#Cc1ccc(CN2CCN(C(=O)CCNS(=O)(=O)c3ccc(F)c(Cl)c3)CC2)cc1`, for which the Potency is 20.6 µM (active) and the cell number change was -29%. With `O=C1CC(NS(=O)(=O)c2cc(F)ccc2F)CN1c1ccc2c(c1)OCCO2` (stereo unspecified), the compound was classed as inactive.

For `COc1ccc(S(=O)(=O)Nc2c(C)n(C)n(-c3ccccc3)c2=O)cc1Br`, the “lipid storage change, negative = inhibition” value is 16.7% (inactive) and the cell number change was -3.28%.

Turning to `O=C(NC1CC1)c1cc(-c2ccccn2)nc2ccccc12`, the “lipid storage change, negative = inhibition” value is 5.07% (inactive) and the cell number change came to -1.09%.

For the compound `COc1cccc(-c2ccc3c(c2)S(=O)(=O)c2cccc(C(=O)O)c2C3=O)c1OC`, the Potency was 0.651 µM (active). As to `O=C(Nc1nccs1)c1ccc(-c2ccc(Cl)cc2Cl)o1`, the “lipid storage change, negative = inhibition” value was -9.27% (inactive) and the cell number change amounted to -16.9%. Turning to `O=C(O)c1cccc(-c2ccc(/C=C3/SC(=Nc4ccccc4)N(Cc4cccnc4)C3=O)o2)c1`, the “lipid storage change, negative = inhibition” value was 6.57% (inactive) and the cell number change came to -5.87%.

Turning to `CCOc1ccc(NC(=O)CSc2nc(N3CCOCC3)nc(N3CCOCC3)n2)cc1`, the outcome was inactive and the cell number change turned out to be 4.32%. Regarding `CC1=N/C(=C/c2cccnc2)C(=O)O1`, the “lipid storage change, negative = inhibition” value is 0.341% (inactive) and the cell number change is -0.0715%.

For `O=C(CN1C(=O)NC2(CCCCC2)C1=O)Nc1cccc(S(=O)(=O)N2CCOCC2)c1`, the “lipid storage change, negative = inhibition” value was -5.91% (inactive) and the cell number change is -0.223%. For `CC(=O)C(Sc1ccc2nnc(-c3ccncc3)n2n1)C(C)=O`, the “lipid storage change, negative = inhibition” value was 10.9% (inactive) and the cell number change is 11%. Take `Cc1ccccc1S(=O)(=O)Oc1ccccc1C(=O)Oc1ccccc1`: the “lipid storage change, negative = inhibition” value was -2.83% (inactive) and the cell number change is -11.7%. As for `COc1cccc(NC(=O)COc2ccc(C(=O)N3CCN(C)CC3)cc2)c1`, the result was inactive and the cell number change was 10.4%. Take `COc1ccc(/C=N\Nc2ccccc2[N+](=O)[O-])c(C(=O)O)c1OC`: the “lipid storage change, negative = inhibition” value was 12.5% (inactive) and the cell number change is 2.19%. For the compound `O=C(c1ccccc1)N1CCN(c2ncnc3c2cnn3-c2ccccc2)CC1`, the compound was called inactive and the cell number change came out at -7.55%. As for `O=Cc1cccn1-c1sc2c(c1C(=O)O)CCCC2`, the “lipid storage change, negative = inhibition” value was 0.304% (inactive) and the cell number change is -5.54%. `CC(C)Sc1nnc(NC(=O)c2ccc3c(c2)OCO3)s1`: the “lipid storage change, negative = inhibition” value was -3.82% (inactive). As for `CCOC(=O)N1CCN(c2ncc(C(F)(F)F)cc2Cl)CC1`, the “lipid storage change, negative = inhibition” value was 28.3% (inactive) and the cell number change was 23.9%. With `O=C(O)c1ccccc1N/N=C/C1=C(N2CCOCC2)C(=C\c2ccccc2)/CC1`, the “lipid storage change, negative = inhibition” value is 8.4% (inactive). On to `CC(C)(C)c1csc(Sc2ncccc2[N+](=O)[O-])n1`, for which the “lipid storage change, negative = inhibition” value was -5.1% (inactive) and the cell number change was -11.2%. For `O=C(Nc1cccc(-n2cnnn2)c1)c1cccc(Cl)c1`, the Potency is 14.6 µM (active) and the cell number change was -16%. With `COC(=O)CNC(=O)CNC(=O)Nc1ccccc1`, the “lipid storage change, negative = inhibition” value is 7.48% (inactive) and the cell number change stood at 1.69%.

`O=C1CNC(=O)N1CC(=O)N1CCCc2ccccc21`: the Potency is 29.1 µM (active) and the cell number change was -34.5%. Turning to `COc1cccc(CNC(=O)C2CCCN(c3ncnc4c3nc3n4CCCCC3)C2)c1` (stereo unspecified), the call was inactive. For `O=C(O)C1CC=CCC1C(=O)Nc1ccccc1` (stereo unspecified), the call was inactive. `C/C=C(\CS(=O)(=O)c1ccccc1)S(=O)(=O)c1ccccc1`: the Potency is 5.17 µM (active) and the cell number change stood at -14.9%. In the case of `CC(=O)N(C)C1=C(N2CCOCC2)C(=O)c2ccccc2C1=O`, the “lipid storage change, negative = inhibition” value was -6.67% (inactive) and the cell number change is 0.283%. Regarding `CCS(=O)(=O)c1ccc2oc(Nc3ccc(C(C)C)cc3)nc2c1`, the “lipid storage change, negative = inhibition” value was -3.92% (inactive) and the cell number change is 2.93%. Regarding `CCOc1cc(/C=C(\C#N)c2nc3ccccc3[nH]2)ccc1OC(C)C(=O)O` (stereo unspecified), the “lipid storage change, negative = inhibition” value was 3.1% (inactive) and the cell number change is 5.37%. Take `Cc1cc(-c2ccco2)n(CC(=O)O)n1`: the “lipid storage change, negative = inhibition” value is 3.95% (inactive) and the cell number change is -13.3%. In the case of `COc1ccc(OC)c(NC(=O)CCCC(=O)NC2CCCCC2)c1`, the Potency was 7.31 µM (active) and the cell number change is -7.97%.

Consider `O=C(CSc1ccccn1)N1CCOCC1`, for which the “lipid storage change, negative = inhibition” value is -6.88% (inactive) and the cell number change stood at -9.67%. For the compound `O=C(N[C@@H](CO)C(=O)NCc1ccccc1)c1ccc(C(F)(F)F)cc1`, the “lipid storage change, negative = inhibition” value is 5.11% (inactive) and the cell number change was 23.3%. Turning to `CCc1ccc(CNC(=O)C2CCN(S(=O)(=O)N3CC(C)CC(C)C3)CC2)cc1` (stereo unspecified), the “lipid storage change, negative = inhibition” value was -15.9% (inactive) and the cell number change turned out to be 14.3%.

On to `COc1ccc(NCc2nnc(SCC(=O)NCc3ccco3)n2-c2ccccc2OC)cc1`, for which the “lipid storage change, negative = inhibition” value is 4.09% (inactive) and the cell number change was found to be 13.6%. On to `COc1ccccc1Nc1nc(N)nc(CSC(=S)N2CCC(C)CC2)n1`, for which the “lipid storage change, negative = inhibition” value was 15.2% (inactive) and the cell number change stood at 8.57%. On to `N#C/C(=N\Nc1ccc(F)cc1)C(=N)N1CCCCCC1`, for which the “lipid storage change, negative = inhibition” value was -5.17% (inactive) and the cell number change is 0.927%. `c1ccc(CCNCC2COc3ccccc3O2)cc1` (stereo unspecified): the “lipid storage change, negative = inhibition” value is 7.04% (inactive) and the cell number change is 16.7%.
